Data taken from PubChem BioAssay AID652017 (The Scripps Research Institute Molecular Screening Center, 2013).
The whole screen tested about 370,000 compounds, of which about 3,800 (1%) were called active. The sample holds actives, similar compounds and a random draw of the others, so the mix is not that of the screen. Values without a mark were called inactive. Cut-off read from the data, not from the text of the source: active = activation above about 7.8%; inactive = the rest.

test: SMARCA2 (BRM) function activators, primary screen, cell-based, luminescence, high throughput (AID 652017); conditions: MG213 cells, MMTV-luciferase reporter, dexamethasone, overnight; at 9.1 µM; hits give high values;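 note: 0% = vehicle wells and 100% = reference activator wells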

SMILES | activation
Cc1ccc(NC(=O)c2cc(C)nn2-c2ccccc2)c(C)c1 | -4.44%
COc1ccc2oc(N)c(C=O)c(=O)c2c1 | 0.14%
Cc1ccc(-n2cc3ccc([N+](=O)[O-])cc3n2)cc1 | 3.85%
Cn1c(=O)c2c(nc(N/N=C/c3cccs3)n2Cc2ccc(Br)cc2)n(C)c1=O | -0.25%
Cn1c(-c2ccc(C(F)(F)F)cc2)cc2onc(-c3ccccc3)c2c1=O | 5.26%
CCOC(=O)c1sc2nc(CSc3ccccc3)[nH]c(=O)c2c1C | 9.98% (active)
Cc1ccc(O)c(CNc2nc3ccccc3n2C)c1 | 9.3% (active)
CCN(CC)CCNC(=O)c1ccc(NC(=O)c2cc(-c3ccncc3)nc3ccccc23)cc1 | 8.42% (active)
CC(C)CNc1cccc2c1S(=O)(=O)N(Cc1cn(Cc3ccc(Cl)cc3)nn1)Cc1ccccc1O2 | 0.35%
Clc1ccc(-n2c(SC/C=C/c3ccccc3)nnc2-c2ccco2)cc1 | -3.27%
Cc1cccc(NC(=S)N2CCC(c3nc4ccccc4s3)CC2)c1 | -2.82%
Cc1cc(NS(=O)(=O)c2ccc(NC(=O)CSc3nnc(SCc4ccc(F)cc4)s3)cc2)nc(C)n1 | -5.48%
COC(=O)[C@]12C[C@H](CC(=O)N3CCOCC3)C(=O)N(Cc3ccc(Cl)cc3Cl)C1=C[C@H](C(C)C)O[C@@H]2C1CC1 | -2.82%
CC(=O)OCCN1CCCC12CCC(c1ccccc1)CC2 (configuration not stated) | -0.56%
CC(C)CNC(=O)C1(C)CCCN1C(=O)CSc1ccccc1 (configuration not stated) | -1.93%
Cc1ccccc1-n1cc(CNC(=O)CC2C(=O)NCCN2C/C=C/c2ccccc2)cn1 (configuration not stated) | -1.02%
COCn1c(COc2ccccc2)nc2ccccc21 | 9.21% (active)
COCC(C)n1c(SCc2ccc(C(=O)OC)o2)nc2ccccc2c1=O (configuration not stated) | 9.35% (active)
O=C(CSc1c2c(nc3ccc(Cl)cc13)CCCC2)NCc1ccco1 | 3.79%
COc1ccc(NC(=O)ON=C2c3ccccc3-c3ccccc32)cc1 | 3.56%
Cc1cc(OC(=O)c2ccc(OC(C)C)cc2)c([N+](=O)[O-])c(=O)[nH]1 | -2.6%

SMILES | activation
O=C(Nc1ccc(NC(=O)c2cccs2)cn1)c1ccco1 | 9.66% (active)
CCCCNC(=O)C[C@H]1C[C@@]2(C(=O)OC)C(=C[C@H](COCc3ccccc3)O[C@@H]2C)N(Cc2ccc(Cl)cc2Cl)C1=O | -3.4%
COc1ccc(OCc2cc(C(=O)N3CCCC3)no2)c2ccccc12 | 5.22%
COC(=O)[C@@]12CCCCC=C1N(CCc1ccc(Cl)cc1)C(=O)[C@H]2CC(=O)NCc1ccc(OC)c(OC)c1 | -0.41%
O=C(C(=O)N1CCc2ccccc2C1)c1c[nH]c2ccccc12 | 0.35%
COc1ccc2nc(/N=C(\N)NC(=O)Nc3ccccc3)nc(C)c2c1 | 28.8% (active)
COC(=O)[C@H](CCSC)NC(=O)Nc1ccc(OC)cc1 | 0.38%
Cn1cccc1C(=O)Nc1nccs1 | 1.12%
O=C(C1CCN(S(=O)(=O)c2ccccc2)CC1)N1CCN(C2CCCCC2)CC1 | -4.09%
CC(=O)Nc1ccc(OC[C@@H](O)CN2CCC(C(O)(c3ccccc3)c3ccccc3)CC2)cc1 | -1.46%
C[C@]1(C(=O)NCCc2c[nH]c3ccccc23)C=C[C@@H](Cc2ccccc2)N1C(=O)c1ccccc1 | 1.41%
C[C@@H](NC(=O)c1ccccc1OCC(=O)Nc1ccc(I)cc1)C(=O)N(C)Cc1ccccc1 | -3.4%
Cc1ccc(Cn2cc(CN3[C@@H](C)COc4cc(Br)ccc4S3(=O)=O)nn2)cc1 | -6.23%
CCN(CC)CCNC(=O)Cn1cnc2sc(C)c(S(=O)(=O)N3CCOCC3)c2c1=O | -6.85%
c1csc(-c2nnc(SCc3nc4ccccc4[nH]3)o2)c1 | -0.75%
C=C1C(=O)[C@]23C[C@H]1CCC2[C@@]1(C)C(C[C@@H]3O)[C@](C)(C(=O)O)CC[C@@H]1O (some centres not stated) | 28.1% (active)
COc1ccccc1OCC(=O)OCc1cc(-c2ccco2)on1 | 1.73%
O=C(Nc1ccc2c(c1)[C@@H]1C[C@@H](CC(=O)N3CCCCC3)O[C@@H](CO)[C@@H]1O2)NC1CCCCC1 | -1.84%
Cc1ccc(C(=O)N(Cc2ccccn2)CC2CCCO2)cc1 (configuration not stated) | -2.73%
COC(=O)[C@]12C[C@H](CC(=O)NCC34CC5CC(CC(C5)C3)C4)C(=O)N(Cc3ccc(Cl)cc3Cl)C1=C[C@H](COCc1ccccc1)O[C@@H]2C | -1.25%
COc1ccc(CCNC(=O)CN(c2ccccc2)S(C)(=O)=O)cc1 | -1.26%
